Laboratory results taken from PubChem BioAssay (NCI).
This is part of a sample that, as a whole, favours compounds with a hit. Of some 79,000 tested, about 15% had one in any assay. Calls of active or inactive are those of the source. Cut-off read from the data, not from the text of the source: active = growth inhibition above about 70%; inactive = the rest.

What was measured:
[1] = NCI Yeast Anticancer Drug Screen. Data for the rad50 strain (AID 155);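 note: 0% = growth of vehicle-only cultures of the same strain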; details: S. cerevisiae rad50 strain growth inhibition; at 50.0 µM; active compounds read high
Procedure, shortened: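 Inhibition values express reduced yeast growth in compound-treated cultures relative to vehicle-treated controls.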

[2] = NCI Yeast Anticancer Drug Screen. Data for the mec2-1 strain (AID 157); details: S. cerevisiae mec2-1 strain, at 50.0 µM, active compounds read high
Procedure, shortened: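 Each compound was tested on mec2-1 yeast, a strain altered in DNA damage repair or cell cycle control. Growth inhibition is reported relative to vehicle.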

[3] = NCI Yeast Anticancer Drug Screen. Data for the sgs1 mgt1 strain (AID 161);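 note: 0% = growth of cultures given vehicle only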; details: S. cerevisiae sgs1 mgt1 strain, at 50.0 µM, active compounds read high
Procedure, shortened: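 Read-out: growth inhibition vs vehicle controls. Cells: mutant yeast strain deficient in DNA damage repair.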

[4] = NCI Yeast Anticancer Drug Screen. Data for the cln2 rad14 strain (AID 165);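 note: 0% = growth equal to vehicle treated cultures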; details: S. cerevisiae cln2 rad14 strain, at 50.0 µM, active compounds read high
Procedure, shortened: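 Test compounds were added to cln2 rad14 yeast cultures; inhibition of growth was then determined by comparison with vehicle treatment.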

[5] = NCI Yeast Anticancer Drug Screen. Data for the bub3 strain (AID 167); details: S. cerevisiae bub3 mutant strain, at 50.0 µM, active compounds read high
Procedure, shortened: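 Steps: expose the mutant yeast strain to compound; grow alongside vehicle-treated cultures; measure growth; express inhibition against the vehicle cultures.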

[6] = NCI Yeast Anticancer Drug Screen. Data for the mlh1 rad18 strain (AID 175); details: S. cerevisiae mlh1 rad18 strain growth inhibition; at 50.0 µM; active compounds read high
Procedure, shortened: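 Inhibition values reflect reduced growth of mutant yeast versus vehicle-treated controls following compound exposure; the mutations affect DNA damage repair.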

Measured: growth inhibition

O=C1OC(c2ccccc2)=N/C1=C\c1ccc(F)cc1
inactive: [1] -10.4% | [2] -17.5% | [3] -1.75% | [4] -10.2% | [5] -19.3% | [6] -3.75%

COc1cccc(C2C(C(=O)O)=C(CO)Oc3cc4c(cc32)OCO4)c1 (stereo unspecified)
inactive: [1] 21.4% | [2] 15.8% | [3] 21.9% | [4] 13.6% | [5] 12.6% | [6] 15.2%

COC(=O)/C(=N\NC(C)(C)C)C(C(=O)OC)C(=O)C(=O)Nc1cc(Cl)ccc1Cl (stereo unspecified)
inactive: [1] 6.7% | [2] -0.25% | [3] -1.65% | [4] 1% | [5] -24.6% | [6] 8.55%

CCOC(=O)C(CCC(C)(C)SCc1ccccc1)(NC(C)=O)C(=O)OCC
inactive: [1] 25.8% | [2] -1.15% | [3] 1.45% | [4] 16.7% | [5] 2.15% | [6] 5.6%

NC(=O)Cc1cc2c(cc1CO)OCO2
inactive: [1] 3.85% | [2] 1.8% | [3] 2.45% | [4] 7.9% | [5] -13.3% | [6] 5.55%

Nc1cccc(OCCOc2ccccc2[N+](=O)[O-])c1
inactive: [1] 5% | [2] 26.6% | [3] 28.1% | [4] -4.7% | [5] 29.5% | [6] 18.9%

COc1cc(/C=C/C(=O)O)cc(OC)c1OC
inactive: [1] -4.95% | [2] -2.1% | [3] 12.9% | [4] 6.1% | [5] 11.2% | [6] 10.7%

Nn1nc2ccccc2n1
inactive: [1] -0.15% | [2] 0.2% | [3] -11.1% | [4] 1.6% | [5] 0.75% | [6] 1.45%

CCOC(=O)c1ccc(C#N)cc1
inactive: [1] -8% | [2] -57.3% | [3] -11.2% | [4] -7.6% | [5] -15.7% | [6] 5.45%

COCCNC(=O)C(C)O (stereo unspecified)
inactive: [1] 1.7% | [2] 3.95% | [3] -4.9% | [4] 19.2% | [5] 17.1% | [6] 6.15%

Ic1ccc(N=Cc2cccs2)cc1
inactive: [1] 5.1% | [2] -1.85% | [3] 21.6% | [4] 6.8% | [5] 10.8% | [6] 21.8%

CC1CCC2C(C)C3C(CC4C5CC=C6CC(O)CCC6(C)C5CCC43C=O)N2C1 (stereo unspecified)
inactive: [1] 30.3% | [2] 19.9% | [3] 24.9% | [4] 16.6% | [5] 3.9% | [6] 19.4%

CCCCN(CCCC)CCC(O)c1cc(-c2ccc(Cl)c(Cl)c2)nc2c(Cl)cc(Cl)cc12 (stereo unspecified)
active: [1] 96.4% | [2] 95.5% | [4] 97.2% | [5] 90.3% | [6] 74.8%
inactive: [3] 6.85%

COc1ccc(C2C3=C(COC3=O)Oc3cc4c(cc32)OCO4)cc1OC (stereo unspecified)
inactive: [1] -21.5% | [2] -33% | [3] -17.9% | [4] -3.95% | [5] 5.45% | [6] -10.8%

O=C(CCC(=O)C1Cc2ccccc2C1=O)Nc1cccc(C(F)(F)F)c1 (stereo unspecified)
inactive: [1] -38.8% | [2] -42% | [3] -18.8% | [4] -1.5% | [5] -22.9% | [6] -30.7%

OCC(O)C(O)C(O)C(SCc1ccccc1)SCc1ccccc1 (stereo unspecified)
inactive: [1] 3.9% | [2] -7.85% | [3] -20.4% | [4] -4.8% | [5] -6.2% | [6] -12.6%

CCN1CC(O)Cc2ccccc21 (stereo unspecified)
inactive: [1] -3.55% | [2] 8.55% | [3] 11.2% | [4] 1.4% | [5] -8.35% | [6] -3.5%

CCN(CC)C(=S)Oc1cc(C)nc(SCC(=O)c2ccc(Cl)cc2)n1
inactive: [1] 22.6% | [2] -18.8% | [3] 41.2% | [4] 29.2% | [5] 30.8% | [6] 28.4%

CC1=NN(c2nc(N)nc(CCl)n2)CC1
inactive: [1] 11.1% | [2] 6.35% | [3] 8.15% | [4] 21.9% | [5] 11.5% | [6] -29.2%

CN(C)C(=O)Nc1ccc2c(c1)OCO2
inactive: [1] 0.8% | [2] 8.6% | [3] -1.4% | [4] -31.9% | [5] -13.2% | [6] 9.45%

Nc1cc(C(F)(F)F)ccc1[N+](=O)[O-]
inactive: [1] 14.2% | [2] -10.2% | [3] 8% | [4] -7.25% | [5] 8.85% | [6] 22.4%

CCCCON1C[C@@H](O)C(O)[C@@H](O)C1 (stereo partly specified)
inactive: [1] -25.9% | [2] 8.9% | [3] -37.9% | [4] -13.2% | [5] 13.6% | [6] -4.35%

CC(=O)c1cc(Cl)ccc1Cl
inactive: [1] 23.9% | [2] -6.2% | [3] -0.8% | [4] 33% | [5] -3.05% | [6] 26.1%

Nc1ccc(S(=O)(=O)O)cc1N
inactive: [1] -15.3% | [2] -11.1% | [3] -8% | [4] -19.5% | [5] 2.95% | [6] -4.5%

O=C(O)c1cc(=O)[nH]c(SCc2ccc(Cl)cc2Cl)n1
inactive: [1] -14.4% | [2] 14.5% | [3] -7.05% | [4] -10.2% | [5] 9.6% | [6] -1.35%

COC(=O)c1c(-c2ccc(OC)c(OC)c2)cn(C)c1C
inactive: [1] 19.4% | [2] 12.8% | [3] 21% | [4] -6.15% | [5] 10.5% | [6] 25.2%

NC1=Nc2ncccc2C(=O)NN1
inactive: [1] -17.4% | [2] 19.5% | [3] 8.1% | [4] 17.8% | [5] 12.7% | [6] 24.8%

CC(=O)c1ccco1
inactive: [1] 17.8% | [2] 16.4% | [3] -5.15% | [4] -43% | [5] 1.25% | [6] 13.1%

CCOC(=O)C(C)=P(c1ccccc1)(c1ccccc1)c1ccccc1
inactive: [1] -1.6% | [2] -5.8% | [3] -1% | [4] -39.2% | [5] -0.7% | [6] -11.3%

CC(C(=O)OCc1ccccc1)(c1ccco1)N1C(=O)OC(c2ccccc2)C1c1ccccc1 (stereo unspecified)
inactive: [1] -4.35% | [2] -3.5% | [3] 4.55% | [4] -3.5% | [5] -17.1% | [6] -23.1%

O=C(C(=O)N1CCc2ccccc21)c1c[nH]c2ccccc12
inactive: [1] 5.75% | [2] 2% | [3] -11.8% | [4] 3.1% | [5] -2.95% | [6] 12.5%

CC(=O)c1c(-c2ccccc2)noc1C
inactive: [1] 7.35% | [2] -7.35% | [3] -7.55% | [4] -37.4% | [5] -12.8% | [6] -1.4%

CS(=O)CC1OC2OC3C(CO)OC(OC4C(CO)OC(OC5C(CO)OC(OC6C(CO)OC(OC7C(CO)OC(OC8C(CO)OC(OC1C(O)C2O)C(O)C8O)C(O)C7O)C(O)C6O)C(O)C5O)C(O)C4O)C(O)C3O (stereo unspecified)
inactive: [1] -1.9% | [2] -17.4% | [3] -8.55% | [4] -21.4% | [5] -8% | [6] 10.2%

CCC(CC)c1ccc2ccccc2c1
inactive: [1] -22.2% | [2] 1% | [3] -11.6% | [4] -19.6% | [5] -6.55% | [6] -11.4%

O=C(c1ccccc1)c1ccc2[nH]ccc(=O)c2c1
inactive: [1] -4.7% | [2] 0.5% | [3] -3.7% | [4] -31.1% | [5] -7.85% | [6] 4.3%

COc1ccc(-n2nc3c(ccc4ccccc43)c2N)cc1
inactive: [1] 2.8% | [2] -8.5% | [3] 16.5% | [4] -2.05% | [5] -0.4% | [6] 8.5%

Cc1ccc(S(=O)(=O)N2CCOCC2)cc1
inactive: [1] -2.9% | [2] -20.1% | [3] -13.3% | [4] 15.5% | [5] -0.7% | [6] -30.4%

CSc1nnc(SC)s1
inactive: [1] -3.3% | [2] -22.6% | [3] -18.8% | [4] 22.9% | [5] 1.4% | [6] -9.35%

COc1ccccc1/C=C/C(=O)c1sc(-c2cccnc2)nc1C
inactive: [1] 38.5% | [2] 17.5% | [3] 5.3% | [4] 17.9% | [5] 23.9% | [6] 33.5%

CC(=O)OC1CC2(C)OC(Cc3ccccc32)O1 (stereo unspecified)
inactive: [1] -37.2% | [2] -3.05% | [3] -58.6% | [4] 4.4% | [5] -23.1% | [6] -43.5%

NC(=O)C(CCN1CCCCC1)c1ccccc1 (stereo unspecified)
inactive: [1] 27.2% | [2] -7.35% | [3] 7.75% | [4] 9.5% | [5] 5.45% | [6] 24.8%
